36 sequences from the OligoGym collection can be followed below.
Note: reference of the scale not given here.

For one test, the target named is RWDD2B. As to the kind of experiment: pooled miR-30 sensor sort-seq; sequence = guide strand. The settings on record: shRNA.
As for TCTTCTTTTCAATACAATCTTT, the sensor-assay potency score (higher = more potent) is -0.675.

As to TCAACTGACTGGACTGTGCTTC, the sensor-assay potency score (higher = more potent) is 0.407.

In turn, TTCCACACAAACAACACCAGGT registered a sensor-assay potency score (higher = more potent) of 0.95.

As to TCCATTAACACTGAACACTTTT, the sensor-assay potency score (higher = more potent) was -0.901.

As for TTTCAGTTCTGCTACAGCCAGC, the sensor-assay potency score (higher = more potent) was -0.902.

Regarding TTGATAGTAAAGTAGACTTTTG, the sensor-assay potency score (higher = more potent) was -1.18.

As for TTTTTCGTCAGATACATCCAGG, the sensor-assay potency score (higher = more potent) is -0.29.

For the sequence TAACACTGAACACTTTTTCTTC, the sensor-assay potency score (higher = more potent) is -0.298.

TTGGACATGTGTAAGTTTCTTG: the sensor-assay potency score (higher = more potent) is 0.645.

Regarding TCAGTATACAAACATCTCCATG, the sensor-assay potency score (higher = more potent) is -1.45.

The sequence TAGAATATTCTTTCTTTTGCAT displayed a sensor-assay potency score (higher = more potent) of 0.0563.

Sequence TTCAGTATACAAACATCTCCAT came in with a sensor-assay potency score (higher = more potent) of 0.0635.

A further test concerns the target RXFP4. Described as above. Conditions: shRNA.
For TAGCTGGTGGTGATGACGCCCA, the sensor-assay potency score (higher = more potent) is -0.885.

Consider TTGAAGACGAAGGTGTCTGAAG, for which the sensor-assay potency score (higher = more potent) is -0.402.

Regarding TACAGCACAGGGTTGAGGCAGC, the sensor-assay potency score (higher = more potent) was -0.483.

With TCTTGCAGAGGGCACCTCCGAA, the sensor-assay potency score (higher = more potent) was -1.29.

Consider TCAGGAGACAGTACAGCACAGG, for which the sensor-assay potency score (higher = more potent) is -0.981.

TAGCGAGCAACGCTCAGCGCTG: the sensor-assay potency score (higher = more potent) was -1.3.

TAGACGTTGAGGACAGTGGCCG registered a sensor-assay potency score (higher = more potent) of 0.159.

On to AACTTCACCAGGACACCCCAGA, for which the sensor-assay potency score (higher = more potent) was -1.12.

Turning to AGGAATTTGACAGGCATCGGAG, the sensor-assay potency score (higher = more potent) is -1.05.

For TTGCTTGCGACCCACCGCCTGC, the sensor-assay potency score (higher = more potent) is -0.81.

Turning to TAGAAGGGCGGCTCTCCCGGGG, the sensor-assay potency score (higher = more potent) was -0.734.

The sequence TAGGAATTTGACAGGCATCGGA gave a sensor-assay potency score (higher = more potent) of 0.2.

The next test deals with RYK. The description is as above. The settings on record: shRNA.
Turning to TTTAGAGTTATCCTCTCTCTGG, the sensor-assay potency score (higher = more potent) is -0.8.

TTTTTGTAGCACATTTTCCTTC: the sensor-assay potency score (higher = more potent) was -0.15.

On to TAACTGTTTTGACAAATGCTTG, for which the sensor-assay potency score (higher = more potent) is -1.47.

As to TTACTGCACAACAAACCCCTAC, the sensor-assay potency score (higher = more potent) is -0.546.

With TTGTATTATCTCCTTTTCCAGA, the sensor-assay potency score (higher = more potent) was -1.16.

With TATTCGGTAACCATCTTTCAGG, the sensor-assay potency score (higher = more potent) is -0.693.

Consider TTGAAGACAAACCATTTCCCAG, for which the sensor-assay potency score (higher = more potent) was -0.946.

For TTTCATACTATGAAGGTGCAAA, the sensor-assay potency score (higher = more potent) was -0.131.

TTTTCATCTATTAAAATCCCAT: the sensor-assay potency score (higher = more potent) is -0.695.

Turning to TTGTCTGTGATCTTAACTTGAA, the sensor-assay potency score (higher = more potent) was -0.554.

Take TATTGCTATATCCTTCACCTTG: the sensor-assay potency score (higher = more potent) is -0.912.

In turn, TTGTAGCACATTTTCCTTCGTT gave a sensor-assay potency score (higher = more potent) of 0.000719.
